Drawing on PubChem BioAssay (NCI), this text covers growth inhibition for 19 molecules.

About 79,000 compounds went through this panel and 15% of them were active in at least one assay; those are over-represented in the sample as a whole. A number with no mark means an inactive call. Activity calls are given as the source filed them. No stated cut-off is given here; in the data, active means growth inhibition above about 70%; inactive means the rest.

The nature of assay [1]: NCI Yeast Anticancer Drug Screen. Data for the rad50 strain (AID 155).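 Further: 0% = growth of vehicle-only cultures of the same strain.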 Conditions: S. cerevisiae rad50 strain growth inhibition; at 50.0 µM; active compounds read high. An outline of the steps:
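Yeast carrying a defined DNA repair defect were exposed to test compounds, and growth was compared with vehicle-treated controls to give percent inhibition.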

A short description of assay [2]: NCI Yeast Anticancer Drug Screen. Data for the mec2-1 strain (AID 157). Conditions: S. cerevisiae mec2-1 strain, at 50.0 µM, active compounds read high. An outline of the steps:
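Mutant yeast (mec2-1) grown with compound; growth inhibition relative to vehicle control reported.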

Assay [3] is described as follows: NCI Yeast Anticancer Drug Screen. Data for the sgs1 mgt1 strain (AID 161).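 Further: 0% = growth of cultures given vehicle only.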 The note with it: S. cerevisiae sgs1 mgt1 strain, at 50.0 µM, active compounds read high. An outline of the steps: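 Percent growth inhibition was derived by comparing compound-exposed mutant yeast with vehicle-exposed cultures. The strain carries alterations in DNA damage repair.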
A short description of assay [4]: NCI Yeast Anticancer Drug Screen. Data for the cln2 rad14 strain (AID 165).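 Further: 0% = growth equal to vehicle treated cultures.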 The note with it: S. cerevisiae cln2 rad14 strain, at 50.0 µM, active compounds read high. An outline of the steps:
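Readout is yeast growth inhibition versus vehicle-treated controls, using a strain with cln2 and rad14 alterations exposed to compound.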

Assay [5] can be described thus: NCI Yeast Anticancer Drug Screen. Data for the bub3 strain (AID 167). Conditions: S. cerevisiae bub3 mutant strain, at 50.0 µM, active compounds read high. An outline of the steps:
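Compounds were applied to a genetically altered yeast strain carrying a cell-cycle control defect. Growth inhibition was scored against vehicle-treated controls.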

A short description of assay [6]: NCI Yeast Anticancer Drug Screen. Data for the mlh1 rad18 strain (AID 175). The note with it: S. cerevisiae mlh1 rad18 strain growth inhibition; at 50.0 µM; active compounds read high. An outline of the steps: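 Genetically defined yeast (DNA repair-deficient) exposed to compounds; growth inhibition determined relative to vehicle.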

`N#CCCN(CCC#N)c1ccc(/C=C2\N=C(COc3ccc(Cl)cc3Cl)OC2=O)cc1`: the growth inhibition in assay [1] is -12.9%; in assay [2], -10%; in assay [3], -14.8%; in assay [4], 0.7%; in assay [5], 6.8%; in assay [6], -4.3%.

`CC(=O)OC1(C)C(=O)OC/C2=C/CN(C)CCC(OC(=O)C(O)(C(C)Cl)CC1C)C2=O` (centres undefined): the growth inhibition in assay [1] was 4.75%; in assay [2], 2.9%; in assay [3], -7.95%; in assay [4], 13%; in assay [5], -6.35%; in assay [6], -43.9%.

For the molecule `CC(=O)OCC1OC(n2cnc3c(N)ncnc32)C(O)C1O` (centres undefined), the growth inhibition is -3.7% in assay [1]; -6.45% in assay [2]; -6.15% in assay [3]; -39.7% in assay [4]; 4.5% in assay [5]; -11.2% in assay [6].

For the molecule `CC(C)(C)OC(=O)c1cccc(C(=O)OC(C)(C)C)c1`, the growth inhibition in assay [1] was 0.6%; in assay [2], 41.6%; in assay [3] it was 32.2%; in assay [4], -9.7%; in assay [5], 39.1%; in assay [6], 17.3%.

With `Cc1cc2c(cc1Cl)SC(NNC(=O)c1ccncc1)=NS2(=O)=O`, the growth inhibition in assay [1] was -42.5%; in assay [2] it was -39.8%; in assay [3], -45.9%; in assay [4], -32.4%; in assay [5], -63.4%; in assay [6] it was -9.4%.

As to `C/C(CC(C)C)=N\NC(=O)Nc1ccccc1Cl`, the growth inhibition was 4.5% in assay [1]; 5.7% in assay [2]; -2.4% in assay [3]; -3.85% in assay [4]; 26.7% in assay [5]; 6.35% in assay [6].

In the case of `CN(C)NC(=O)/C=C\C(=O)O`, the growth inhibition was -12.6% in assay [1]; -17.4% in assay [2]; -9.8% in assay [3]; -6.9% in assay [4]; -7.45% in assay [5]; -3.2% in assay [6].

For `COc1cc2cc(-c3ccc(Cl)c(Cl)c3)[n+](C)cc2cc1OC`, the growth inhibition was 36% in assay [1]; 20.1% in assay [2]; 35.3% in assay [3]; 21.6% in assay [4]; -3.55% in assay [5]; 13.7% in assay [6].

As for `COc1ccccc1CC/C(C)=N/NS(=O)(=O)c1ccc(C)cc1`, the growth inhibition was 10.8% in assay [1]; 4.1% in assay [2]; 6.35% in assay [3]; -24.1% in assay [4]; 11.5% in assay [5]; 6.5% in assay [6].

For the molecule `CCSC(C(O)C(O)C(O)C(O)CO)n1cnc2c(SC)ncnc21` (centres undefined), the growth inhibition in assay [1] was 20.1%; in assay [2], -15.3%; in assay [3], 1.05%; in assay [4], -26%; in assay [5], -4.95%; in assay [6], -3.85%.

Turning to `CN(C)Cc1ccccc1C=C(c1ccccc1)c1ccccc1`, the growth inhibition in assay [1] is 3.05%; in assay [2] it was 0.65%; in assay [3], -6.2%; in assay [4], -37.9%; in assay [5], 0.55%; in assay [6], -9.8%.

On to `COC1=C2CC(C)CC(OC)C(OC(C)=O)C(C)/C=C(\C)C(OC(N)=O)C(OC)/C=C\C=C(/C)C(=O)NC(=CC1=O)C2=O` (centres undefined), for which the growth inhibition in assay [1] is 90% (active); in assay [2], 91% (active); in assay [3] it was 92.2% (active); in assay [4], 87.2% (active); in assay [5] it was 90.7% (active); in assay [6] it was 89.4% (active).

For the molecule `Cc1n(C)c(C(O)c2ccccc2)c(Br)[n+]1C` (centres undefined), the growth inhibition was 9.3% in assay [1]; 1.4% in assay [2]; 8.25% in assay [3]; -12.1% in assay [4]; 77.7% (active) in assay [5]; 12.6% in assay [6].

In the case of `NC(=O)CC(NC(=O)C(F)(F)F)C(=O)O` (centres undefined), the growth inhibition in assay [1] was -15.3%; in assay [2] it was -22.9%; in assay [3], -13.4%; in assay [4], -6.85%; in assay [5], -14.2%; in assay [6], -24.2%.

Take `O=C1c2cc(Cl)ccc2-c2cc(Cl)c(Cl)cc21`: the growth inhibition in assay [1] is -0.8%; in assay [2], -2.05%; in assay [3] it was 10.4%; in assay [4], -29.9%; in assay [5] it was -3.45%; in assay [6], 26.6%.

`CC(=O)OC1C(COC(N)=O)OC(n2c(-c3ccc(C)cc3)cc(-c3ccccc3)c(C#N)c2=O)C(OC(C)=O)C1OC(C)=O` (centres undefined): the growth inhibition in assay [1] was -18.4%; in assay [2] it was 7.25%; in assay [3], 4.75%; in assay [4] it was 22.4%; in assay [5], 26.9%; in assay [6], 11.3%.

Take `COc1ccc(NC(=O)CC(=O)N/N=C/c2ccc(N(CCC#N)S(=O)(=O)c3ccccc3)cc2)cc1`: the growth inhibition is -35.5% in assay [1]; -11.8% in assay [2]; -29.5% in assay [3]; 8.15% in assay [4]; -11.2% in assay [5]; -2.75% in assay [6].

Take `O=C1CCCC2=C1CC1=C(CCCC1=O)N2c1cccc2ccccc12`: the growth inhibition in assay [1] is 7.7%; in assay [2] it was -16%; in assay [3] it was 12.7%; in assay [4], 9.85%; in assay [5] it was 21.8%; in assay [6] it was 28.1%.

Consider `NC(CCCOS(=O)(=O)O)Cc1ccc2ccccc2c1` (centres undefined), for which the growth inhibition in assay [1] is -10.6%; in assay [2] it was 9.35%; in assay [3], 16.6%; in assay [4] it was 10.2%; in assay [5], 3.55%; in assay [6], 8.9%.
